The results in this text go back to PubChem BioAssay AID687043 (Milwaukee Institute for Drug Discovery, 2013).

About 250 (1.6%) of roughly 16,000 compounds were called active.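 How the source made its calls: active means inhibition above the average over every tested compound plus 3 SD (cut at about 40% in these data); inactive means the rest.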 The entries come from a sample that favours actives as a whole.

In the assay the test system is Hepatitis C virus NS3 helicase. In words: compounds blocking NS3h DNA binding – biochemical, fluorescence polarization, ChemBridge library, primary screen (AID 687043). The conditions noted are these: NS3h Cy5-dT15 DNA binding, at 100 µM, stronger effect = higher value. (In general: In fluorescence polarisation assays a small probe gives low polarisation when free and higher when bound to something large.)
Regarding `O=C(/C=C/c1cccc([N+](=O)[O-])c1)Nc1ccc(O)c(-c2nc3ccccc3o2)c1`, the inhibition (as a rule, the drop in the measured response relative to a control, in per cent) was 12.7% (inactive).

With `CCc1c(C)nc2cc(-c3cccs3)[nH]n2c1=O`, the inhibition was -7.2% (inactive).

On to `CC(=O)Nc1ccc(NC(=S)NC(=O)/C=C/c2ccccc2)cc1`, for which the inhibition was -21.9% (inactive).

`CCCOC(=O)Cc1c(O)c2ccccc2[nH]c1=O`: the inhibition was -1.3% (inactive).

For `Cc1ccc2[nH]c(C)c(CN3CCOCC3)c(=O)c2c1`, the inhibition was -1.6% (inactive).

On to `Cc1cc(C)cc(N2C(=O)NC(=O)/C(=C\c3ccc(F)cc3)C2=O)c1`, for which the inhibition is 21.8% (inactive).

For `COc1ccc(N2C(=O)C=CC2=O)c([N+](=O)[O-])c1`, the inhibition was 97.8% (active).

Consider `COc1ccc(/C=C2\C(=O)NC(=S)N(c3ccc(Br)cc3)C2=O)cc1`, for which the inhibition was 5.9% (inactive).

In the case of `O=C(NC(c1ccccc1)c1ccccc1)c1ccc([N+](=O)[O-])cc1Cl`, the inhibition is 14.7% (inactive).

Regarding `CC(C)(C)C(=O)COc1ccc2c(-c3ccccc3)cc(=O)oc2c1`, the inhibition is 14.2% (inactive).

`Cc1ccc(C(=O)Nc2ccc(C(C)C)cc2)cc1C`: the inhibition was 3.2% (inactive).

For `C=C(C)COc1ccc2oc(C)c(C(=O)OC)c2c1`, the inhibition was 12.1% (inactive).

For the molecule `O=C1c2ccc(C(c3ccc4c(c3)C(=O)N(c3ccccc3)C4=O)(C(F)(F)F)C(F)(F)F)cc2C(=O)N1c1ccccc1`, the inhibition is 8.7% (inactive).

`COc1ccc(N=Cc2sccc2C)c([N+](=O)[O-])c1`: the inhibition was 4.3% (inactive).

In the case of `CC(C)C(=O)Nc1ccc2c3c(cccc13)CC2`, the inhibition was 0.3% (inactive).

Turning to `O=C(COc1ccc(Br)cc1)Nc1cccc(C(F)(F)F)c1`, the inhibition is 3.2% (inactive).

For `Cc1ccc(C(=O)Nc2ccc(Cl)cc2)cc1[N+](=O)[O-]`, the inhibition is -9.5% (inactive).

Consider `O=C(c1ccncc1)N1N=C(c2ccc(Cl)cc2)CC1(O)C(F)(F)F` (configuration not stated), for which the inhibition is 13.4% (inactive).

For the molecule `O=C(/C=C/c1ccc(Cl)cc1)Nc1ccc(-c2nc3ccccc3o2)c(O)c1`, the inhibition is 9.9% (inactive).

As for `COc1ccccc1N1CCN(C(=O)c2cnn3c2NC(c2ccc(Br)cc2)CC3C(F)(F)F)CC1` (configuration not stated), the inhibition is 7.2% (inactive).

In the case of `CC(C)(C)C(=O)Nc1ccc(C(=O)Nc2ccc(O)cc2C(=O)O)cc1`, the inhibition was -2.6% (inactive).

With `COC(=O)c1ccccc1NC(=O)c1ccc(Cl)cc1`, the inhibition was -2.8% (inactive).

Turning to `O=C1NC(=O)C(=Cc2cc([N+](=O)[O-])cc(Br)c2O)C(=O)N1`, the inhibition is 48.9% (active).

Regarding `Cc1nc(SCC#N)c(C#N)c(C)c1C`, the inhibition was 9% (inactive).

As for `O=C1C2ON(c3ccccc3)C(c3ccc(Br)cc3)C2C(=O)N1c1ccccc1C(F)(F)F` (configuration not stated), the inhibition was 13.4% (inactive).

For `O=C(CN(c1cccc(Br)c1)S(=O)(=O)c1ccccc1)N1CCOCC1`, the inhibition was 3.1% (inactive).

On to `O=C(NC(=S)Nc1ccc(-c2nc3cc(Cl)ccc3o2)cc1)c1ccco1`, for which the inhibition is 124% (active).

As to `Cc1cc(/C=C(/C#N)C(=O)Nc2ccc(F)cc2)c(C)n1-c1ccc(Cl)cc1`, the inhibition was -2.8% (inactive).

As for `COc1ccc(OC)c(C=NN2CCN(Cc3ccc(C)cc3C)CC2)c1`, the inhibition was 11.9% (inactive).

Take `COc1ccc(N2C(=O)C3C4C=CC(C4=C(C)C)C3C2=O)c([N+](=O)[O-])c1` (configuration not stated): the inhibition is 15.2% (inactive).

As to `COc1ccc(CC(=O)Nc2cc(NC(=O)Cc3ccc(OC)cc3)cc(C(=O)NC(C)(C)C)c2)cc1`, the inhibition was 8.2% (inactive).

For `CCOC(=O)c1c(CN(CCO)CCO)n(C)c2c1cc(OC(C)=O)c1c2c(-c2ccccc2)nn1-c1ccccc1`, the inhibition was -6.5% (inactive).

Take `Cc1cc(C)n(C(=O)c2cc(F)c(F)cc2Cl)n1`: the inhibition is 3.6% (inactive).

As to `COc1ccc(C(=O)Oc2ccc3oc(=O)cc(C)c3c2)cc1OC`, the inhibition was 48.9% (active).

Turning to `Cc1cccc(N(CC(=O)O)S(C)(=O)=O)c1`, the inhibition was 4.5% (inactive).

Regarding `CC(=O)Oc1ccccc1-c1nc2s/c(=C/c3ccco3)c(=O)n2n1`, the inhibition was 6.7% (inactive).

Turning to `CSc1nsc(SC)c1NC(=O)OCC1([N+](=O)[O-])COC(C)(C)OC1`, the inhibition was 3.2% (inactive).

With `CCOC(=O)C1=C(C)N=c2s/c(=C/c3c[nH]c4ccccc34)c(=O)n2C1c1ccc(F)cc1` (configuration not stated), the inhibition is -6.3% (inactive).

For `Cc1cc(=O)oc2ccc(OCC(=O)O)cc12`, the inhibition was -3.9% (inactive).

In the case of `Cc1c(C=O)c(=O)oc2c3c4c(cc12)CCCN4CCC3`, the inhibition is 1.3% (inactive).

Take `CC(C)Oc1ccc(/C=C(/NC(=O)c2ccccc2)C(=O)Nc2ccccc2)cc1`: the inhibition was 14.7% (inactive).

As for `COc1ccc(CCNC(=O)C(=O)Nc2ccccc2C)cc1OC`, the inhibition was 15.5% (inactive).

Take `COc1ccc(CNS(=O)(=O)c2ccc(Cl)cc2)cc1`: the inhibition is -5% (inactive).

On to `O=C(CCc1ccccc1)N1N=C(c2cccc([N+](=O)[O-])c2)CC1(O)C(F)(F)F` (configuration not stated), for which the inhibition is 8.7% (inactive).

For the molecule `CCOC(=O)c1c(-c2ccc(C)cc2C)csc1NC(=S)NC(=O)c1ccccc1`, the inhibition is 3.9% (inactive).

As for `Cc1cc(C)n(C(=O)COc2cccc3ccccc23)n1`, the inhibition was 7.8% (inactive).

With `COc1ccc2c(Cl)c(C(=O)NCc3ccc4c(c3)OCO4)sc2c1`, the inhibition was 17% (inactive).

As for `O=C(O)COc1ccc2c(=O)c(Oc3ccccc3Br)coc2c1`, the inhibition is 4.5% (inactive).

On to `CCCC(=O)Nc1cccc(NC(=O)c2ccc(-c3ccc(Cl)cc3Cl)o2)c1`, for which the inhibition is 8.9% (inactive).

As for `CCOC(=O)c1cc2n(n1)C(C(F)(F)F)CC(c1ccco1)N2` (configuration not stated), the inhibition is 1.4% (inactive).

In the case of `O=C(CSc1ccccn1)N1c2ccccc2Sc2ccccc21`, the inhibition was 10.2% (inactive).

In the case of `O=c1c2c(nc3cc(-c4cccc(F)c4)[nH]n13)CCS2`, the inhibition was 57.3% (active).

As for `Cc1ccc(C(=O)N/C(=C/c2cccc3ccccc23)C(=O)N2CCCC2)cc1`, the inhibition is -0.3% (inactive).

Turning to `COc1ccc(-c2nc3cc(NC(=O)C(C)C)ccc3o2)cc1OC`, the inhibition is -6.3% (inactive).

Turning to `Cn1c(=O)n(CCOc2ccc(Br)cc2)c2ccccc21`, the inhibition is 13.9% (inactive).

For the molecule `C=CCN1C(=O)/C(=C\c2cc(OC)c(O)c([N+](=O)[O-])c2)C(=O)NC1=S`, the inhibition is 81.2% (active).

For `CSc1ccc(C(C2=C(O)CC(C)(C)CC2=O)C2C(=O)CC(C)(C)CC2=O)cc1` (configuration not stated), the inhibition is 5.7% (inactive).

As to `CCOC(=O)c1c(C)nc2n(/N=C\c3ccc([N+](=O)[O-])cc3)c3ccccc3n12`, the inhibition was 6.3% (inactive).

Turning to `COc1ccc(/C=c2\sc3n(c2=O)C(c2ccc(OC)cc2)C(C(=O)OC(C)C)=C(C)N=3)cc1` (configuration not stated), the inhibition is -0.7% (inactive).

Take `Cc1ccc(S(=O)(=O)Nc2cc(-c3ccc(F)cc3)[nH]n2)cc1`: the inhibition was -6.5% (inactive).

With `Cc1cccc(N2C(=O)S/C(=C/c3ccc(N(C)C)cc3)C2=O)c1`, the inhibition was 15.9% (inactive).

For the molecule `CS(=O)(=O)N1CCN(C(=O)Cc2ccccc2)CC1`, the inhibition is 7.7% (inactive).

`COc1cc(/C=C2/SC(=S)NC2=O)ccc1OCCOCCOc1ccc(C)cc1`: the inhibition is 18.6% (inactive).

Regarding `CC1=C(C(=O)OCC2CCCO2)C(c2cccc(C(F)(F)F)c2)C2=C(CCCC2=O)N1` (configuration not stated), the inhibition is -1.6% (inactive).

In the case of `CC(=O)n1nc(C)c2c(-c3ccccc3)c3cc(Br)ccc3nc21`, the inhibition is 0.3% (inactive).

On to `COc1cccc(C2C(C(=O)Nc3ccccc3)=C(C)N=c3s/c(=C\c4ccncc4)c(=O)n32)c1` (configuration not stated), for which the inhibition is 2.2% (inactive).

On to `N#Cc1c(SCC(=O)c2ccc(Cl)cc2)nc2c(c1-c1ccco1)CCCC2`, for which the inhibition is -2.3% (inactive).

For the molecule `Cc1ccccc1NC(=O)C(=O)NCc1ccco1`, the inhibition was 10.2% (inactive).

`Cc1ccc(S(=O)(=O)c2ccc(Sc3ccc(Cl)cc3)cc2)cc1`: the inhibition was 15.4% (inactive).

Regarding `COc1cc(C(=S)N2CCOCC2)cc(OC)c1OC(=O)c1ccc(Br)cc1`, the inhibition is 15.4% (inactive).

With `COc1ccccc1NC(=O)C(=O)NCc1ccccc1`, the inhibition was -0.6% (inactive).

Regarding `CC(Oc1cccc(Cl)c1)C(=O)Nc1ccccc1C(=O)N1CCN(Cc2ccccc2)CC1` (configuration not stated), the inhibition is 0.3% (inactive).

Regarding `COc1ccc(C(=O)Nc2ccc(Br)cc2C)c(OC)c1`, the inhibition is 24.4% (inactive).

For `CCOC(=O)C1=C(C)N=c2s/c(=C\c3ccc(C)o3)c(=O)n2C1c1cccc(OC)c1` (configuration not stated), the inhibition was 20.2% (inactive).

For the molecule `CCOc1cc(/C=c2\sc3nc4ccccc4n3c2=O)ccc1OC(C)c1ccccc1` (configuration not stated), the inhibition is 2.5% (inactive).

Regarding `O=S(=O)(Nc1ccc(O)c(-c2c(O)ccc3ccccc23)c1)c1cc(Cl)ccc1Cl`, the inhibition was 4.2% (inactive).

On to `O=C1CS/C(=N/N=C\c2ccc([N+](=O)[O-])cc2)N1c1ccc(O)cc1`, for which the inhibition is 9.1% (inactive).

As to `O=C(NCCc1c[nH]c2ccccc12)c1cccs1`, the inhibition was 8.2% (inactive).

As for `COC(=O)C1=C(C)NC2=C(C(=O)CC(c3ccc(OC)c(OC)c3)C2)C1c1ccc(OC)c(OC)c1` (configuration not stated), the inhibition is 7.3% (inactive).

Turning to `O=C1NC(=Nc2ccc(F)cc2)S/C1=C\c1cccs1`, the inhibition is 12.6% (inactive).

Turning to `Cc1ccc(N2NC(=O)/C(=C/c3ccc4c(c3)OCO4)C2=O)cc1Cl`, the inhibition is 5.8% (inactive).

For the molecule `CCN1C(=O)C(=Cc2ccc(O)cc2)C(=O)NC1=S`, the inhibition is 65.4% (active).

With `CCN(CC)c1ccc(/C=C2\C(=O)NC(=O)N(C)C2=O)cc1`, the inhibition was 27.7% (inactive).

Take `O=C(CC(Nc1ccc2ncccc2c1)c1ccc(F)cc1)c1ccccc1` (configuration not stated): the inhibition was 3.6% (inactive).

On to `CCOc1ccc(/C=C2/Sc3ccccc3C2=O)cc1OCC`, for which the inhibition was 6.1% (inactive).

For the molecule `O=C(c1nn2c(c1Cl)NC(c1cccs1)CC2C(F)(F)F)N1CCN(c2ccc(F)cc2)CC1` (configuration not stated), the inhibition was 5.2% (inactive).

In the case of `COc1ccc(C2CC(=O)C3=C(C2)Nc2ccccc2NC3c2ccc(SC)cc2)cc1` (configuration not stated), the inhibition was 11% (inactive).

As for `COC(=O)c1cc(NC(=O)c2ccc(OC)cc2)cc(C(=O)OC)c1`, the inhibition is 1.9% (inactive).

On to `COc1ccc(Cl)cc1NC(=O)Cn1nc([N+](=O)[O-])cc1C`, for which the inhibition was 11.3% (inactive).

For `Cc1ccc([N+](=O)[O-])cc1NC(=O)C1CC1(c1ccccc1)c1ccccc1` (configuration not stated), the inhibition was 1.8% (inactive).

`CCOc1cccc2c1N(C(=O)c1ccc(OC)cc1)C(C)(C)C(=S)C2=C1SC(C(=O)OC)=C(C(=O)OC)S1`: the inhibition was 0.9% (inactive).

Take `CCOc1ccc(NC(=O)C2=C(C)NC(=S)NC2c2c(OC)ccc3ccccc23)cc1` (configuration not stated): the inhibition was 6.9% (inactive).
